About 650 (31%) of roughly 2,100 compounds were called active. Roughly 16% stayed inconclusive and do not appear here. This is one part of the list. Values without a mark were called inactive. Calls follow the shape of the dose curve; as a rule, active = well fitted inhibition curve with a large enough effect; inconclusive = small, poorly fitted or top-dose-only effect; inactive = flat fitted curve, though single readings scatter.
Potency is read from the fitted curve at half-maximal effect.

A short description of the assay: qHTS for inhibitors of Vif-A3G interactions: Cherry picks. Also: nearly all actives have a fitted effect of over 80% in size. As to activity, negative = fluorescence increase: % of control where 0% means no effect. The following applies: HeLa A3G-eYFP + Vif (tagged APOBEC3G with the HIV-1 protein that degrades it), 24 h; Potency: eYFP fluorescence increase; series mostly up to 36.9 µM; activity, negative = fluorescence increase: at the top concentration. The source says:
The recent discovery and characterization of host restriction factors, which provide a potent defense to invading retroviruses, has provided new targets for antiviral drug development. APOBEC3G (A3G) and APOBEC3F (A3F) are potent cytidine deaminases that block HIV-1 replication; HIV-1 expresses the Vif protein, which counteracts A3G and A3F by binding to them and inducing their proteasomal degradation. The Vif-A3G and Vif-A3F interactions provide two potential targets for development of small molecules which can interfere with the ability of Vif to degrade A3G or A3F. […] To identify inhibitors that can interfere with Vif mediated degradation of A3G and A3F, we have developed Hela cell lines that stably express A3G or A3F tagged with eYFP at the C-terminal end (A3G-eYFP or A3F-eYFP, respectively) and Vif. In the absence of an inhibitor, Vif induces degradation of A3G-eYFP and A3F-eYFP, and the cells are not fluorescent. In the presence of an inhibitor, it is expected that Vif will be unable to degrade A3G-eYFP and/or A3F-eYFP, resulting in an increase in yellow fluorescence. In this assay, Vif A3G was screened against the cherry picks ordered from the MLSMR. NIH Chemical Genomics Center [NCGC] NIH Molecular Libraries Probe Centers Network [MLPCN] MLPCN Grant: MH093245 Assay Submitter (PI): Vinay Pathak, National Cancer Institute
A3G-Vif cells were harvested from T225 flask and resuspended in phenol free OPTI-MEM medium with 5% FBS. Then 5 uL of 140,000 cells/mL resuspended cells was dispensed into each well of low base Aurora COC 1,536-well plates (black walled, clear bottom) using a Multidrop Combi dispenser. After overnight culture at 37 deg C with 5% CO2, a total of 23 nL of compounds at 5 selected concentrations from the NPC or positive control (2 mM stock of MG132) in DMSO was transferred to each well of the assay plate using a pintool (Kalypsys, San Diego, CA), and the plates were further incubated at 37 deg C with 5% CO2 for 24 hours. After that, the plates were measured on Acumen Explorer (TTP Lab Tech). The fluorescence was detected by 488 nm/Ex and […].
(qHTS replaces the single test concentration by a dilution series.)
For the compound `COc1ccc(/C=C2/CSC/C(=C/c3ccc(OC)c(OC)c3)C2=O)cc1OC`, the “activity, negative = fluorescence increase” value was -0.25%.
In the case of `Nc1c(C(=O)Nc2ccc(F)cc2)sc2nc(-c3cccs3)cc(C(F)(F)F)c12`, the Potency is 1.84 µM (active).
The same measure, in the same setting: the result for `COc1cc(/C=C(\C#N)c2nc3ccc(C)cc3[nH]2)ccc1OC(C)C` reads 20.6 µM (active).
Take `Cn1cccc1/C=C1\SC(=Nc2ccccc2)NC1=O`: the “activity, negative = fluorescence increase” value was -0.492%.
On the same count and under the same terms, in the case of `COc1cccc(C(=O)N/N=C/C(Br)=C/c2ccccc2)c1` it was -2.9%.
For the compound `Cn1cc(/C=C/c2ccnc3ccccc23)c2ccccc21`, the Potency is 23.1 µM (active).
On the same count and under the same terms, the result for `N=c1n(CC(=O)c2ccc([N+](=O)[O-])cc2)c2ccccc2n1Cc1ccccc1` reads 18.4 µM (active).
Consider `Cc1ccc2c(/C=C/c3c[nH]c4ccccc34)ccnc2c1C`, for which the Potency was 3.26 µM (active).
Consider `COc1ccc(NC(=S)NN(C)C(=S)Nc2ccc(OC)cc2)cc1`, for which the “activity, negative = fluorescence increase” value is -10.7%.
On to `O=C(Nc1ccc(Cl)cn1)c1cccc(S(=O)(=O)N2CCCCCC2)c1`, for which the “activity, negative = fluorescence increase” value is -4.99%.
Same read-out and setting: in the case of `CC(NC1=CC(=O)c2cccnc2C1=O)C(O)c1ccccc1` (centres undefined) it was -0.502%.
Regarding `Cc1ccc2nc3c(cc(S(=O)(=O)c4ccccc4)c(=N)n3Cc3ccco3)c(=O)n2c1`, the Potency was 29.1 µM (active).
On to `CCN(CC)c1ccc(/C=C(/C#N)c2nc3ccccc3[nH]2)c(OC(C)C)c1`, for which the Potency was 0.58 µM (active).
As to `Cc1ccc(/C=C2/NC(=O)N(Cc3ccccc3)C2=O)s1`, the Potency is 23.1 µM (active).
For `NC(=O)c1ccccc1NC(=S)NC(=O)CCc1ccccc1`, the “activity, negative = fluorescence increase” value was 1.18%.
Still for that read-out and setting: in the case of `C=CCOC(=O)C1=C(C)NC(C)=C(C(=O)OCC=C)C1c1cn(-c2ccccc2)nc1-c1ccco1` it was 3.24%.
As for `COC(=O)c1sccc1S(=O)(=O)N(CC(=O)Nc1cc(F)ccc1F)c1ccc(C)c(C)c1`, the “activity, negative = fluorescence increase” value is 2% [at 46.1 µM].
With `CC(=O)c1cccc(NC(=O)/C=C/c2ccc([N+](=O)[O-])s2)c1`, the Potency is 8.2 µM (active).
For `CCOc1cc(/C=C2/SC(=S)N(CC3CCCO3)C2=O)ccc1O` (centres undefined), the Potency is 20.6 µM (active).
In the case of `COc1cc(/C=C2/SC(=S)N(CCC(=O)Nc3ccccc3)C2=O)cc(OC)c1OC`, the Potency was 18.4 µM (active).
On to `O=C(N/N=C/c1cccs1)c1n[nH]c2c1CCC2`, for which the “activity, negative = fluorescence increase” value is 0.292%.
Still for that read-out and setting: the result for `O=C(Cn1ncc(Cl)c(Cl)c1=O)N1CCN(S(=O)(=O)c2ccc3ccccc3c2)CC1` reads -4.68%.
Same read-out and setting: in the case of `c1ccc2c(c1)nc(N1CCOCC1)c1nnnn12` it was 4.21% [at 46.1 µM].
Turning to `CCOCCCNC(=O)/C(C#N)=C/c1ccc([N+](=O)[O-])o1`, the Potency is 20.6 µM (active).
Take `N#CC1=C(N)Oc2cc(N)ccc2C1c1ccccc1` (centres undefined): the “activity, negative = fluorescence increase” value was -1.01%.
As for `CCSc1nccc(-c2nn(-c3ccc(C)cc3)ccc2=O)n1`, the “activity, negative = fluorescence increase” value is -4.33%.
On the same count and under the same terms, the result for `COc1ccc(N2C(=O)NC3CC2(C)Oc2ccccc23)cc1OC` (centres undefined) reads -7.13%.
For the compound `CC(C)NC(=S)N/N=C1\CCCCc2ccccc21`, the “activity, negative = fluorescence increase” value was 10.1% [at 46.1 µM].
`Cn1c(=O)c2c(nc(NC3CCCC3)n2C)n(C)c1=O`: the “activity, negative = fluorescence increase” value is -11.2% [at 46.1 µM].
Consider `COc1ccc(N(C)S(=O)(=O)c2cccc3cccnc23)c(OC)c1`, for which the “activity, negative = fluorescence increase” value is 2.33%.
Same read-out and setting: in the case of `COc1ccc2nc(NC(=S)NC(=O)c3ccco3)sc2c1` it was -2.19% [at 46.1 µM].
Same read-out and setting: the result for `CN1C/C(=C/c2cccnc2)C(=O)/C(=C/c2cccnc2)C1` reads 0.927%; that for `O=C(/C=C/c1ccco1)N1CCc2ccccc21`, -6.03% [at 46.1 µM].
On the same count and under the same terms, in the case of `CCOC(=O)N1CCN(C(=O)c2[nH]c(C(F)(F)F)nc2-c2ccccc2)CC1` it was -3.99%.
On to `O=C1/C(=C/c2ccc(O)cc2)SC(=S)N1CC1CCCO1` (centres undefined), for which the “activity, negative = fluorescence increase” value is 2.84% [at 46.1 µM].
With `COc1ccc(-c2ccc3c(c2)S(=O)(=O)c2cccc(C(=O)NCc4cccc(OC(F)(F)F)c4)c2C3=O)cc1OC`, the Potency was 10.3 µM (active).
As for `O=S(=O)(Nc1nc2ccccc2nc1OCC(F)(F)F)c1cccs1`, the “activity, negative = fluorescence increase” value was 13.5% [at 46.1 µM].
Still for that read-out and setting: the result for `Cc1nc2c3ccccc3n(Cc3ccccc3F)c2s1` reads 5.45%; that for `Cc1cc(SCC(=O)c2cccs2)nc2ccccc12`, -1.59% [at 46.1 µM].
For the compound `Cc1ccc(/C(C#N)=C\c2ccc(N3CCOCC3)o2)cc1`, the Potency is 19.8 µM (active).
Regarding `Cc1c(C(=O)Nc2cccnc2)oc2ccc(Br)cc12`, the “activity, negative = fluorescence increase” value is -3.28%.
As for `COc1cc(C(=O)c2ccc3c(c2)OCO3)cc(OC)c1OC`, the “activity, negative = fluorescence increase” value was -6.58%.
Turning to `CCOC(=O)CSC1=C(C#N)C(c2ccc(C)s2)CC(=O)N1` (centres undefined), the “activity, negative = fluorescence increase” value was -2.09%.
Still for that read-out and setting: in the case of `COc1ccc(COn2c(=O)c(C)[n+]([O-])c3ccccc32)cc1OC` it was -5.61%; in that of `CCN(CC)c1ccc(/C=N/NC(=O)c2ccco2)c(O)c1`, -14.9%.
For `COC(=O)C1C2CC3c4[nH]c5cc(OC)ccc5c4CCN3CC2CC(OC2CCCCO2)C1OC` (centres undefined), the Potency was 20.6 µM (active).
Take `COc1cc2ccccc2cc1C(=O)N/N=C/c1cccs1`: the “activity, negative = fluorescence increase” value was -8.47%.
Take `C/C(=N\Nc1nccnc1Cl)c1ccc(Cl)c(Cl)c1`: the “activity, negative = fluorescence increase” value was -2.4% [at 46.1 µM].
Regarding `COc1c(-c2ccc(O)c(O)c2)oc2cc(O)cc(O)c2c1=O`, the “activity, negative = fluorescence increase” value is -10.1%.
As for `O=C(C[n+]1cccc2cc(Cl)ccc21)c1ccc(I)cc1`, the Potency is 20.6 µM (active).
With `O=[N+]([O-])c1ccc(N/N=C/C=C/c2ccco2)cc1`, the Potency was 16.4 µM (active).
For the compound `COc1ccc2c(c1)N(C)/C(=C/c1cccc[n+]1C)S2`, the Potency is 14 µM (active).
As for `O=[N+]([O-])c1ccc(/C=N/Nc2ccc3ccccc3c2)o1`, the Potency is 4.44 µM (active).
For `Cc1cccc2cc3c(N)c(C(=O)N4CCCc5ccccc54)sc3nc12`, the Potency was 14.6 µM (active).

The record behind these values is PubChem BioAssay AID651812 (National Center for Advancing Translational Sciences (NCATS), 2012).
